PubChem BioAssay
Inconclusive results are not listed. The source made the active and inactive calls. Cut-off not given; nearly all actives show AC50 up to about 26 µM.

test: JHH-DIPG-1 glioma cell viability, MIPE5.0 library, CellTiter-Glo luminescence, qHTS (AID 1347067); settings: JHH-DIPG-1 glioma viability, CellTiter-Glo ATP luminescence;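 further: cells exposed to compound for 48 hours before readout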

| SMILES | AC50 | outcome |
| --- | --- | --- |
| COCc1c(-c2ccc(NC(=O)Nc3cc(C(F)(F)F)ccc3F)c(F)c2)c2c(N)ncnn2c1CN1CCOCC1 | 6.61 µM (active) |  |
| COc1ccc(-n2cnc3cc(C(=O)N4CCCCC4)ccc32)cc1 |  | inactive |
| O=C(NO)c1cnc(NC2(c3ccccc3)CC2)nc1 | 2.95 µM (active) |  |
| CCCCOC(=O)NS(=O)(=O)c1sc(CC(C)C)cc1-c1ccc(Cn2ccnc2)cc1 | 20.9 µM (active) |  |
| CC(C)C(N)C(=O)OCC(CO)OCn1cnc2c(=O)[nH]c(N)nc21 (stereo not drawn) |  | inactive |
| OC(c1ccc(-c2ccc(CN3CCN(Cc4ccncc4)CC3)cc2)c(F)c1)(C(F)(F)F)C(F)(F)F |  | inactive |
| CN1C(=O)N[C@H](Cc2c[nH]c3c(Cl)cccc23)C1=O |  | inactive |
| COc1ncc(Nc2ncc([C@H](C)N3CCN(S(C)(=O)=O)CC3)cc2-c2nc(C)nc(N)n2)cc1F | 1.18 µM (active) |  |
